# Screening results deposited in PubChem by National Center for Advancing Translational Sciences (NCATS).
# Shown are actives, neighbours in structure and some others; about 7.3% of the full set was active somewhere.
# uPA surface inh = cell surface uPA generation inhibition; cell surface uPA generation assay, qHTS; 330,000 compounds, 0.31% hits; Potency, µM (highest dose often 38.3 µM), inactives show top-dose activity change, negative = inhibition, hits mostly inhibitors; AID 540303; active = well fitted inhibition curve with a large enough effect; inconclusive = small, poorly fitted or top-dose-only effect; inactive = no such curve, though single readings can be large or run the other way; tested in mouse RAW 264.7 cells; note: % is set by controls: 0 for no effect and ±100 for the full control effect; nearly all actives have a fitted effect of over 55% in size
# Rab9 promoter act = Rab9 promoter activation; Huh7 Rab9 promoter-luciferase reporter, luminescence, 24 h; Potency, µM (series often up to 9.22 µM), for the others: at the top dose activation, negative = inhibition, hits mostly activators; 320,000 compounds, 2.8% hits; AID 485297; note: % of control where 0% means no effect; nearly all actives have a fitted effect of over 60% in size
#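 Rab9 promoter-driven luciferase in stably transfected Huh7 cells; 1500 cells/well rested 2 h, exposed to compound in DMSO for 24 h at 37 °C, 5% CO2. Luminescence read 10 min after adding luciferase reagent at ambient temperature.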
# SMN2 splice up = enhancers of SMN2 splice variant expression; HEK293 SMN2-luciferase splicing reporter, luminescence, 30-36 h; Potency, µM (top dose mostly 46.1 µM), for inactives: top-dose activity change, positive = activation, most hits filed as activators; 210,000 compounds, 2.8% hits; note: % of control where 0% means no effect; nearly all actives have a fitted effect of over 55% in size
#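 HEK293 cells carry an SMN2 […]–luciferase reporter in which exon 7 inclusion puts luciferase in frame. Cells were plated 10-12 h before compound addition, then incubated 30-36 h at 37C. ONE-Glo luminescence was read; sodium butyrate at 4.5 mM final served as control.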
# ELG1 genotox = genotoxicity induction in ELG1-luciferase HEK293T cells. HEK293T ELG1-luciferase reporter, luminescence, 16 h. Potency, µM (top dose mostly 46 µM), for inactives: at the top dose activity change, positive = activation, actives largely listed as activators. 330,000 compounds, 1.3% hits; note: % of control where 0% means no effect; nearly all actives have a fitted effect of over 60% in size
#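 Step 1: seed 2,000 HEK293T ELG1-luciferase cells per well. Step 2: add compound or DMSO, incubate 16 hr at 37 °C. Step 3: ONE-Glo, 30 min at room temperature, read luminescence.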
# FLuc modulator = firefly luciferase modulation, counter-screen for miR-21 project | P08659 | purified FLuc, Km substrates, luminescence inhibition | Potency, µM (doses to about 57.5 µM), without a hit: at the highest dose activity change, negative = inhibition, usual class: inhibitors | 360,000 compounds, 6.9% hits | AID 588342;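 note: plate controls were vehicle for no effect and reference inhibitor for full effect; nearly all actives have a fitted effect of over 55% in size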
# Target sequence (P08659 whole entry, looked up): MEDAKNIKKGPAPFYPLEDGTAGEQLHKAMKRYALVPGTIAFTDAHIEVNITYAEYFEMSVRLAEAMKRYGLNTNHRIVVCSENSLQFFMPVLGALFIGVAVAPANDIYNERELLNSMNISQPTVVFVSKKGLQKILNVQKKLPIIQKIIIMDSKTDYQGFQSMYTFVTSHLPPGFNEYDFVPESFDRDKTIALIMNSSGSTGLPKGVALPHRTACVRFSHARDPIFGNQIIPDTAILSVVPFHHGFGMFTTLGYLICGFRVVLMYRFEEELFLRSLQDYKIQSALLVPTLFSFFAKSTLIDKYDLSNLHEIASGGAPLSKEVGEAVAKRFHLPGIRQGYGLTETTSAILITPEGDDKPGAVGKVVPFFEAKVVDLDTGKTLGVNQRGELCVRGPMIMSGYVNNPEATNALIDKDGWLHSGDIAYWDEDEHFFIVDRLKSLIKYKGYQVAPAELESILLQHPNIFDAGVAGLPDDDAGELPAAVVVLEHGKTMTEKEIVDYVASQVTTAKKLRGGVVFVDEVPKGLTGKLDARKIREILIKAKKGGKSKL
#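 Purified P. pyralis luciferase (10nM final) with 10uM D-luciferin and 10uM ATP (Km levels) in 50mM Tris acetate pH 7.5, 10mM Mg acetate, 0.01% Tween-20, 0.05% BSA; qHTS 6-point titration, ~60 µM downward; luminescence read.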
# NPC1 promoter act = NPC1 promoter activation; 320,000 compounds, 2.4% hits; Potency, µM (doses to about 9.22 µM), for inactives: at the top dose activation, usual class: activators; Huh7 NPC1 promoter luciferase reporter, 24 h; note: % of control where 0% means no effect; nearly all actives have a fitted effect of over 60% in size
#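 Quantitative HTS used a cell-based reporter: Huh7 cells stably bearing the NPC1 promoter upstream of luciferase were treated with compounds for 24 h, and promoter activation was read as luminescence.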
# Starred values were filed as active, the others as inactive; ? = inconclusive; / = no result shown; [ ] = another dose, or the depositor's remark. Unless noted, calls come from the whole dose curve; as a rule, active = well fitted curve in the direction sought with a large enough effect; inconclusive = small, poorly fitted or top-dose-only effect, or another doubt; inactive = no such curve, though single readings can be large; an effect the other way counts as inactive or inconclusive. Potency is the fitted concentration of half-maximal effect.
SMILES,uPA surface inh,Rab9 promoter act,SMN2 splice up,ELG1 genotox,FLuc modulator,NPC1 promoter act
CCOc1ccc(NC(=O)c2ccc(NC(=O)COC(=O)Cc3ccccc3)cc2)cc1,-3.4%,?,20µM*,?,-13.6%,?
Cc1ccc(-c2cc(-c3ccc(C)cc3)[n+](-c3ccccc3)c(-c3ccc(C)cc3)c2)cc1,?,-39.1%,/,-5.3%,-3.0%,-36.3%
CCCCSc1nc2c(cnn2-c2ccccc2)c(=O)n1N,-11.2%,1.78µM*,10µM*,?,6.75µM*,2.82µM*
NC1(P(=O)(O)O)CCCCC1,/,/,-2.0%[9.22 µM],/,/,/
O=C(Nc1ccc(S(=O)(=O)Nc2ccccc2)cc1)c1ccc(CN2CCOCC2)cc1,?,-41.1%,/,-8.7%,-4.3%,-32.1%
C=CCN1CC[C@]23c4c5ccc(O)c4OC2C(=O)CC[C@]3(O)C1C5 (stereo partly specified),/,/,-6.1%,/,/,/
O=C1NC(=O)C(=Cc2ccc(-c3cc(Cl)ccc3[N+](=O)[O-])o2)C(=O)N1,-4.2%,-0.9%,-7.5%,14.6%,15.1µM*,-4.2%
O=c1[nH]c(=S)[nH]c(O)c1N=Nc1ccc(-c2ccccc2)cc1[N+](=O)[O-],/,18.9%,-6.7%,6.9%,?,-3.1%
O=c1c(-c2ccc(O)cc2)coc2cc(O)cc(O)c12,?,12.6µM*,25.1µM*,16.4µM*,21.3µM*,5.8µM*
O=[N+]([O-])/C=C/c1ccccc1,/,/,2.2%,/,/,/
COc1cccc(OCc2cc(C(=O)N3C[C@H]4C[C@@H](C3)c3cccc(=O)n3C4)no2)c1,-1.9%,3.98µM*,/,18.3µM*,16.9µM*,3.16µM*
C=C1[C@@H](O)[C@H](Cc2ccccc2)N(Cc2ccccc2Br)S1(=O)=O,10µM*,/,/,/,/,/
CC(C)(C)c1ccc(C(=O)NC(=S)Nn2cnnc2)cc1,-5.2%,23.5%,/,0.7%,19µM*,19.8%
CC(=O)NC(C)Cc1ccccc1 (stereo unspecified),-2.1%,2.9%,-33.7%,1.6%,0.7%,-2.8%
CCOc1ccc(NC(=O)c2cccn(Cc3cccc(Cl)c3)c2=O)cc1,/,/,/,/,16.9µM*,/
N#CC1c2ccccc2-n2nncc2CN1Cc1cc(Cl)cc(Cl)c1 (stereo unspecified),4.47µM*,/,/,/,/,/
Cc1cc(NC(=O)c2cccn(Cc3cccc(Cl)c3)c2=O)no1,/,/,/,/,-1.3%,/
Nc1ccccc1C(=O)OCC(=O)N1CCc2ccccc21,-1.3%,2.51µM*,35.0%,9.2µM*,9.53µM*,?
Cc1ccc(-c2cc(-c3ccccc3)cc(-c3ccccc3)[n+]2-c2ccccc2)cc1,10µM*,-41.9%,/,-9.1%,3.8%,-41.2%
C=CCOC(=O)c1ccccc1N,1.3%,1.7%,-1.7%,3.4%,-1.7%,1.5%
NC(Cn1ccc(=O)[nH]c1=O)C(=O)O (stereo unspecified),/,/,-11.3%,/,/,/
CCN(CC)C(=O)c1ccc(NC(=O)CCCSc2ccccc2)cc1,2.9%,-0.7%,11.3%,1.5%,2.1%,-3.3%
CC(=O)OC1C[C@@]2(C)C(c3ccoc3)C[C@H]3O[C@@]32[C@@]2(C)C(=O)C(O)=C3C(C)(C)C(=O)C=C[C@]3(C)C12 (stereo partly specified),/,/,-94.5%,/,/,/
Cc1ccc(C(=O)n2c(N)nc3ccccc32)cc1,-17.6%,0.1µM*,0.398µM*,0.206µM*,0.19µM*,?
Cc1ccc(C(=O)N2CC2C)cc1 (stereo unspecified),1.6%,/,/,/,/,/
SMILES,uPA surface inh,Rab9 promoter act,SMN2 splice up,ELG1 genotox,FLuc modulator,NPC1 promoter act
COc1ccc(CN2Cc3cnnn3-c3ccccc3C2C#N)cc1 (stereo unspecified),5.62µM*,/,/,/,/,/
O=C(O)CS(=O)(=O)C(c1ccccc1)c1ccccc1,/,/,-3.9%[9.22 µM],/,/,/
Clc1ccc2ccccc2c1,/,/,6.4%,/,/,/
NCCCC[C@H](NC(=O)[C@H](Cc1ccccc1)NC(=O)[C@H](CCCN=C(N)N)NC(=O)[C@@H](N)Cc1ccc(O)cc1)C(N)=O,/,/,-0.5%,/,/,/
Nc1ccccc1O.O.O=C(O)[C@H]1[O][Sb][O][C@H]1C(=O)O,/,/,-26.3%[9.22 µM],/,/,/
N=C1/C(=C\c2ccc(OC(=O)c3ccccc3Cl)cc2)C(=O)N=C2SC(N3CCOCC3)=NN12,2.5%,4.1%,/,9.0%,23.9µM*,14.2%
N=C(N)n1cc(/C=N\N=C(N)N)cn1,/,/,-20.5%[9.22 µM],/,/,/
CC(C)(C)C1CCc2sc(C(=O)NNC(=O)CCl)cc2C1 (stereo unspecified),?,-44.7%,-17.7%,?,4.78µM*,-42.4%
O=[N+]([O-])NC1=NCCN1Cc1ccc(Cl)nc1,1.12µM*,19.3%,/,0.2%,-3.3%,3.4%
O=C(Nc1ccc2c(c1)OCCO2)c1cccn(Cc2ccccc2)c1=O,/,/,/,/,10.7µM*,/
COc1ccc2c3c1OC1C(=O)CC[C@@]4(O)[C@@H](C2)N(C)CC[C@]314 (stereo partly specified),6.31µM*,/,/,7.9%,/,/
O=C1c2ccccc2-c2c1nc1c([n+]2[O-])CCCC1,3.1%,3.55µM*,25.9%,?,0.8%,24.9%
CCSC(=O)Cl,/,/,0.5%,/,/,/
N#CC1c2ccccc2-n2nncc2CN1S(=O)(=O)c1ccc(Cl)cc1 (stereo unspecified),14.5%,/,/,/,/,/
CC(Cc1ccccc1)NC(=O)c1ccc(N)cc1 (stereo unspecified),0.7%,3.55µM*,/,?,21.3µM*,3.16µM*
C[n+]1c(-c2ccccc2)c2cc(N)ccc2c2ccc(N)cc21,7.08µM*,-51.8%,/,-13.8%,-4.9%,-41.6%
N#CCc1ccccc1,/,/,0.0%,/,/,/
Fc1ccc(C(OCCN2CCN(C/C=C/c3ccccc3)CC2)c2ccc(F)cc2)cc1,/,/,-103.5%,/,/,/
COc1ccc(-c2coc3cc(O)ccc3c2=O)cc1,?,/,11.2µM*,/,/,/
CC(Cc1ccccc1)NC(=O)NC(C)Cc1ccccc1 (stereo unspecified),-1.3%,2.82µM*,/,11.6µM*,13.5µM*,?
CCN(CC)C(=O)c1ccc(NC(=O)Nc2ccccc2F)cc1,4.47µM*,?,2.82µM*,?,1.51µM*,0.316µM*
Oc1ccc(/C=N/Nc2cccc(Cl)n2)c(O)c1,-49.3%,7.7%,/,?,5.36µM*,?
C[C@]12CC[C@H]3[C@@H](CCC4=CC(=O)CC[C@@]43C)[C@@H]1CC[C@@H]2C(=O)CO,3.98µM*,-1.9%,-64.7%,-0.2%,-6.4%,-1.7%
N#CC(C(=O)C12CC3CC(CC(C3)C1)C2)c1nc2ccccc2[nH]1 (stereo unspecified),0.0%,4.2%,-33.2%,0.6%,10.7µM*,-5.7%
O=C1N[C@@H](Cc2c[nH]c3ccccc23)COC(=O)[C@@H](Cc2ccc(F)cc2)CC/C=C/C[C@@H]1CC(=O)N(CCO)Cc1ccccc1,?,/,/,-12.0%,/,/
